In the library only some 2.1% were active in any assay of this set; here they are far more common.
CHT allo act: human CHT allosteric activation | Q9GZV3 | 310,000 tested, 0.49% active | CHT-expressing cells, membrane potential dye, choline EC20; stronger effect = higher value; LV-AA mutant CHT in HEK293 cells | B-score at 10 µM;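 active = initial fluorescence not abnormally high and integrated response B-score, plate-corrected, over 3 SD above library mean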
Target sequence (Q9GZV3 whole entry, looked up): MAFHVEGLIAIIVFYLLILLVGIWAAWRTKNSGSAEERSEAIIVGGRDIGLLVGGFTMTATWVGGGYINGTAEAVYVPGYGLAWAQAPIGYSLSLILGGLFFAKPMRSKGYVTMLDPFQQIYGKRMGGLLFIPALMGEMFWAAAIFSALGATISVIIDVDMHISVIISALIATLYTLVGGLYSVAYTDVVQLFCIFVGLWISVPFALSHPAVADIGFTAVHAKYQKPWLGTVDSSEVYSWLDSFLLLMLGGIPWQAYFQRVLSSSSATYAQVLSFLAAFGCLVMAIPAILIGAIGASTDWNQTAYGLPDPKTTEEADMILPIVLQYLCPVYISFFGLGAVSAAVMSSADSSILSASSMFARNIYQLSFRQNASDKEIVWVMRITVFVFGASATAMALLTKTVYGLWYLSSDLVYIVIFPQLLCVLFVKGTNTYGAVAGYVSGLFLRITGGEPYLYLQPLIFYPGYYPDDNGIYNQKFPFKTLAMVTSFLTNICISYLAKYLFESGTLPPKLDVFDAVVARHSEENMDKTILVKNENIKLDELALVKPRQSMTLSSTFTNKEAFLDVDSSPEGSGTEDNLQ
EP2 antag: EP2 receptor (human) inhibition | C6 glioma cells expressing human EP2, cAMP TR-FRET; cells stimulated with saturating PGE2 | inhibition, % at 25 µM | 260,000 tested, 0.52% active;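 active = percent inhibition above 40 after rounding to a whole number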;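 note: rat C6 glioma host cells with rolipram phosphodiesterase inhibitor present; the protocol text gives 20 µM as final concentration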
CHT inh: human CHT choline transport inhibition | B-score at 10 µM | Q9GZV3 | 310,000 tested, 0.86% active | CHT-expressing cells, membrane potential dye, choline response; stronger effect = lower value;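 active = B-score over 3 SD under the library average, and starting fluorescence ratio not unusually high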;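 note: choline stimulus applied at its EC90 after an EC20 pre-addition; B-score computed on integrated fluorescence ratio after choline addition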
EP2 mod: modulators of human EP2 prostaglandin E2 receptor; P43116; EP2-expressing cells, cAMP HTRF FRET, PGE2 co-stimulation; induction, % at 25 µM; 260,000 tested, 0.83% active; AID 940;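 active = compounds whose cAMP rise, as percent of the full-agonist control response, exceeds 60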;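 note: rat C6 glioma line stably carrying human EP2 under a CMV promoter; the protocol text gives 20 µM as final concentration; 100% = response of wells given 1 µM PGE2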
Starred values were filed as active, the others as inactive; i = inactive; · = no result given; ! = not confirmed by another sample.

SMILES	CHT allo act	EP2 antag	CHT inh	EP2 mod
Cc1cc(NC(=O)c2ccc(C)s2)n(-c2nc3ccccc3[nH]2)n1	i	10	i	63*
CCCCn1c(N)c(N(CC)C(=O)CSCC(=O)Nc2ccc(OC)cc2)c(=O)[nH]c1=O	i	·	i	·
Cc1cc(C)nc(NS(=O)(=O)c2ccc(NC(=S)NC(=O)/C=C/c3cccs3)cc2)n1	·	63*	·	-117
COc1ccc(N2CC(O)=C(c3nc(-c4ccccc4)cs3)C2=N)cc1	i	14	i	-42
O=C(O)CSc1nc(-c2ccccc2)nc2ccc(F)cc12	·	12	·	89*
c1ccc(CCNc2ccnc3cc4ccccc4cc23)cc1	·	58*	·	-83
CCCCC(C)(O)C/C=C/[C@H]1[C@H](O)CC(=O)[C@@H]1CCCCCCC(=O)OC (some centres not stated)	·	10	·	97*
CC(=O)c1cc(C(=O)N2CCCC(c3noc(-c4ccccn4)n3)C2)cs1 (configuration not stated)	·	9	·	-9
COc1ccc(Nc2nc3ccccc3nc2-n2nc(C)cc2C)cc1	i	9	i	65*
CC12C=CC3(O1)C(C(=O)N(C1CC1)C3C(=O)NC1CCCC1)C2C(=O)NC1CC1 (configuration not stated)	·	10	·	-4
C=C[C@@]1(C)CC(=O)[C@@]2(O)[C@](C)(O1)[C@@H](OC(C)=O)[C@@H](O)C1C(C)(C)CC[C@H](O)[C@@]12C (some centres not stated)	·	8	·	104*
COC(=O)N1N=C(c2ccccc2)CC1(O)C(F)(F)F (configuration not stated)	i	12	i	-18
NC(N)=NC(N)=Nc1c(F)c(F)c(F)c(F)c1F	·	64*	·	-122
CCOC(=O)C1CCN(S(=O)(=O)c2c(Cl)ccc3nonc23)CC1	i	·	-5.4*	·
CN1CCc2c(sc3c2C(=O)NC(c2ccc4c(c2)OCO4)N3)C1 (configuration not stated)	i	41*	i	·
Cc1ccc2c(COC(=O)c3ccccc3F)cc(=O)oc2c1	i	·	i	·
Cc1[nH]n2c(=O)c3c(nc2c1-c1ccc(Cl)cc1)CCC3	i	-2	i	-64
FC(F)(F)c1nnc(-c2ccccc2)nc1Oc1ccccc1	i	3	i	49
Cc1ccc(N=Nc2c(O)c(S(=O)(=O)O)cc3cc(S(=O)(=O)O)ccc23)c(C)c1	·	42*	·	10
CN(C(=O)Cn1nc(-c2nccc3ccccc23)oc1=O)C1CCCCC1	·	6	·	-23
O=C1C2CC=C(Cl)CC2C(=O)N1CCCCCCN1C(=O)C2CC=C(Cl)CC2C1=O (configuration not stated)	i	9	i	-21
c1ccc(-c2nnc3sc(-c4ccncc4)nn23)cc1	i	4	i	6
Cc1cc(C(C)(C)C)nc2[nH]n(-c3ccccc3)c(=O)c12	i	2	i	-14
Cc1ccc[n+](CC(=O)c2ccccc2)c1	i	·	i	·
O=C1CCC([N+](=O)[O-])C(c2ccc(Cl)c([N+](=O)[O-])c2)N1 (configuration not stated)	i	7	i	-10
SMILES	CHT allo act	EP2 antag	CHT inh	EP2 mod
O=C(Nc1ccccc1N1CCCCC1)c1ccco1	i	11	i	64*
O[C@@H](c1cc(C(F)(F)F)nc2c(Cl)cc(Cl)cc12)[C@@H]1CCCCN1	·	58*	·	14
CCOc1ccc(-c2cc(-c3ccc(OC)c(OC)c3)c(C#N)c(N)n2)cc1	·	12	·	80*
O=S(=O)([O-])CCc1cc[n+](CCO)cc1	·	4	·	26
C[C@H]1[C@H](C)CC[C@@]2(C(=O)O)CC[C@@]3(C)C(=CC[C@H]4[C@]5(C)C[C@H](O)[C@@H](O)[C@@](C)(CO)[C@H]5[C@H](O)C[C@@]43C)[C@H]12	·	43*	·	31
O=C(C[N+]12CN3CN(CN(C3)C1)C2)c1ccc(-c2ccccc2)cc1	·	58*	·	4
Cc1[nH]c(=O)cc2ccc3ccccc3c12	·	11	·	-22
Cc1cc(C)nc(SCc2nnc(SCC(=O)N3CCCC3)n2Cc2ccco2)n1	·	9	·	-19
COC(=O)C1CN(C(=O)C(C)Oc2cc(C)ccc2C(C)C)c2ccccc2O1 (configuration not stated)	i	·	i	·
O=C(O)c1ccc(-c2ccc(/C=N/Nc3ccc([N+](=O)[O-])cc3)o2)cc1	i	46*	i	-79
Cc1ccc2[nH]c(C)cc(=S)c2c1	·	13	·	75*!
CN(C)Cc1cc(C(C)(C)C)ccc1-c1ccc(C(C)(C)C)cc1CN(C)C	·	50*	·	7
Cc1ccc(S(=O)(=O)N2c3cc(C)ccc3OCC2C(C)(C)C)cc1 (configuration not stated)	i	15	i	62*
Nc1ncnc2c1ncn2C1O[C@H](CO)[C@@H](O)[C@@H]1O (some centres not stated)	i	·	i	·
CC(C)c1nc2c([nH]1)c(=O)n(C)c(=O)n2C	i	13	i	1
Cc1cc(-c2sccc2Br)nc(-n2cccc2)n1	·	16	·	65*
C=CCOc1ccc(Cl)cc1CNC1CCCC1	i	5	i	62*
Cc1cc(C)n(C(=O)CCCCCCCCC(=O)n2nc(C)cc2C)n1	i	1	i	61*
Cc1cc(NC(=O)CSc2ncnc3sc4c(c23)CCC(C)C4)no1 (configuration not stated)	·	7	·	-6
CSc1nc(-c2cccs2)c(C#N)c(=O)[nH]1	i	14	i	59
CN(C)S(=O)(=O)c1ccc(N2CCN(c3ncccn3)CC2)c(Cl)c1	·	8	·	-57
CCOC(=O)C1CCCN(Cc2c(Cl)cccc2Cl)C1 (configuration not stated)	i	1	i	61*
O=C(COc1ccc(Br)cc1Cl)NC1CCCCC1	i	11	i	-1
O=C=Nc1ccc(Cc2ccc(N=C=O)cc2)cc1 (tested in a mixture with another compound)	·	45*	·	10
COc1cccc2c(=S)c(CCC(C)=O)c(C)[nH]c12	i	7	i	63*
SMILES	CHT allo act	EP2 antag	CHT inh	EP2 mod
CCc1nc(N2CCCC(C)C2)c2oc3ccccc3c2n1 (configuration not stated)	i	7	i	61*
O=C1C=CC(=O)N1CCCCCCN1C(=O)C=CC1=O	i	135*	i	-1
CCNC(=S)/N=C(/Nc1ccccc1)Nc1nc(C)cc(C)n1	i	7	i	70*
COCCNC(=S)N(CCN(C)C)Cc1cc2cc(C)ccc2[nH]c1=O	·	4	·	-30
COc1ccc(C(=O)NCCc2nc(-c3cccnc3)n[nH]2)cc1	·	8	·	-34
Cc1nn(CC(=O)N[C@@H](C)Cn2nnn(-c3ccccc3)c2=O)c(=O)c2ccccc12	·	8	·	-9
COc1ccc(C(=O)NC2CCCc3ccccc32)cc1Br (configuration not stated)	i	·	i	·
COc1ccc(-c2nnc3ccc(SCC(=O)Nc4cc(C)on4)nn23)cc1	·	4	·	4
N=C(N)c1ccc(N=Nc2c(O)ccc3c2[nH]c2ccccc23)cc1	·	51*	·	-23
CCOC(=O)c1cc2occc2n1CC(=O)NC(C)C	·	11	·	1
CCc1nnc(NC(=O)CSc2nnc(CNc3ccc(F)cc3)n2C)s1	·	8	·	-38
Cn1c(-c2ccco2)n[nH]c1=S	i	3	i	9

High-throughput results from PubChem BioAssay.
